Results from PubChem BioAssay (EPA / NIEHS).
Inconclusive results are not listed. Activity calls are given as the source filed them. How the source made its calls: active means hit-call score of the fitted dose curve at least 0.9, where 1 is the maximum; inconclusive means response in the unintended direction; inactive means score below 0.9.

Key:
[1] = biological target: Cellular tumor antigen p53 (Homo sapiens) (UniProt P04637); assay: TOX21_p53_BLA_p2_ratio: Tox21 HCT-116 p53 Agonism Beta-lactamase Assay, Ratio, Phase 2 (AID 2283592)
How it was run: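 HCT116 cells carrying a p53-responsive beta-lactamase reporter were plated, incubated 5 h at 37C, then dosed with compounds in DMSO (217-fold dilution) for 16 h. CCF4-AM substrate was added for 2 h at room temperature; the 460/530 nm emission ratio gave gain-of-signal activity relative to DMSO.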

[2] = TOX21_p53_BLA_p3_viability: Viability Assessment in the Tox21 HCT-116 p53 Agonism Beta-lactamase Assay, Phase 3 (AID 2283593);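 further: cells exposed to compound for 16 h before reading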
How it was run: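 Cellular ATP was quantified by CellTiter-Glo luminescence, read after 30 min at room temperature. Beforehand, HCT116 cells (4000/well) received compound 5 h post-seeding, 217-fold diluted from DMSO, then incubated 16 h at 37C.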

[3] = TOX21_p53_BLA_p4_viability: Viability Assessment in the Tox21 HCT-116 p53 Agonism Beta-lactamase Assay, Phase 4 (AID 2283597);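 further: hits lower the luminescence signal meaning cytotoxicity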
How it was run: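 HCT116 p53-bla cells (4000/well) rested 5 h at 37C, then received compounds in DMSO (217-fold dilution) for 16 h at 37C, 5% CO2. CellTiter-Glo was added after the CCF4-AM read, and luminescence was read after 30 min at room temperature.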

[4] = biological target: Cellular tumor antigen p53 (Homo sapiens) (UniProt P04637); assay: TOX21_p53_BLA_p5_ratio: Tox21 HCT-116 p53 Agonism Beta-lactamase Assay, Ratio, Phase 5 (AID 2283599)
How it was run: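 Beta-lactamase reporter ratio (blue 460 nm over green 530 nm, 405 nm excitation) after 2 h CCF4-AM loading, in HCT-116 cells exposed 16 h at 37 C to compounds pinned at 217-fold dilution. Increases relative to DMSO baseline scored.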

[5] = TOX21_p53_BLA_p5_viability: Viability Assessment in the Tox21 HCT-116 p53 Agonism Beta-lactamase Assay, Phase 5 (AID 2283600)
How it was run: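 Cells were plated at 4000/well, rested 5 h at 37C, then given compounds in DMSO (217-fold dilution) for 16 h at 37C, 5% CO2. Following the CCF4-AM beta-lactamase read, CellTiter-Glo was added and luminescence was read after 30 min at room temperature.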

[6] = biological target: Cellular tumor antigen p53 (Homo sapiens) (UniProt P04637); assay: TOX21_p53_BLA_p4_ratio: Tox21 HCT-116 p53 Agonism Beta-lactamase Assay, Ratio, Phase 4 (AID 2283601)
How it was run: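 Signal is the blue/green (460nm/530nm) ratio of cleaved versus uncleaved CCF4-AM substrate, read after 2 h substrate loading. Cells were HCT116 carrying the p53-responsive beta-lactamase reporter, dosed 16 h at 37C, 5% CO2; CellTiter-Glo measured in parallel.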

[7] = biological target: Cellular tumor antigen p53 (Homo sapiens) (UniProt P04637); assay: TOX21_p53_BLA_p3_ratio: Tox21 HCT-116 p53 Agonism Beta-lactamase Assay, Ratio, Phase 3 (AID 2283596)
How it was run: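 HCT116 p53-bla cells (4000/well) given compound in DMSO (217-fold dilution) after 5 h, incubated 16 h at 37C. CCF4-AM substrate 2 h at room temperature; 460/530 nm emission ratio, gain fitted against DMSO.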

PGR (gene 5241) [8] = biological target: PGR (gene 5241) (UniProt P06401); assay: TOX21_PR_BLA_Followup_Agonist_ratio: Tox21 HEK293 Progesterone Receptor (PR) Agonism Beta-lactamase Follow-Up Assay, Ratio (AID 2283933)
How it was run: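 HEK293T PR-UAS-bla, 2% CS-FBS; 6 hr preincubation, cpd/DMSO pinned, 16 hr 37C/5% CO2; LiveBLAzer B/G 2 hr RT; FRET ch2/ch1 ratio, agonist direction vs DMSO. Viability by CellTiter-Glo in same wells.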

PGR (gene 5241) [9] = biological target: PGR (gene 5241) (UniProt P06401); assay: TOX21_PR_BLA_Followup_Antagonist_ratio: Tox21 HEK293 Progesterone Receptor (PR) Antagonism Beta-lactamase Follow-Up Assay, Ratio (AID 2283934)
How it was run: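 HEK293T PR-UAS-bla, 2% CS-FBS; 6 hr plating, then cpd + R5020 (1 nM final), 16 hr 37C/5% CO2. B/G FRET substrate 2 h RT. Ratio ch2/ch1 vs DMSO; CellTiter-Glo viability multiplexed, autofluorescence checked.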

[10] = TOX21_PR_BLA_Followup_Agonist_viability: Viability Assessment in the Tox21 HEK293 Progesterone Receptor (PR) Agonism Beta-lactamase Follow-Up Assay (AID 2283935);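 further: signal loss means lower viability so actives are cytotoxic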
How it was run: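 HEK293T PR-UAS-bla, 3,000 cells/well, 2% CS-FBS; 6 hr pre-incubation; cpd in DMSO, 16 hr 37C; LiveBLAzer 2 hr RT, then CellTiter-Glo 30 min RT, luminescence. Decrease = lost viability.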

PGR (gene 5241) [11] = biological target: PGR (gene 5241) (UniProt P06401); assay: TOX21_PR_LUC_Followup_Antagonist: Tox21 HEK293 Progesterone Receptor (PR) Antagonism Luciferase Follow-Up Assay (AID 2283938);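 further: curve fitted upward as signal gain over DMSO baseline despite antagonist label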
How it was run: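 HEK293-PR-A-luc cells were precultured 5 days in medium with 10% charcoal-stripped FBS, seeded 3,000/well, then exposed to compounds in DMSO for 16 h at 37C. Luciferase was read by ONE-Glo luminescence after 30 min at room temperature.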

[12] = TOX21_PR_LUC_Followup_Antagonist_viability: Viability Assessment in the Tox21 HEK293 Progesterone Receptor (PR) Antagonism Luciferase Follow-Up Assay (AID 2283940)
How it was run: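 Multiplexed viability counter-screen: after 5 days in charcoal-stripped-FBS medium, HEK293-PR-A-luc cells are plated, pinned with DMSO-dissolved compounds for 16 h at 37C, and ATP content is quantified luminescently via CellTiter-Glo.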

[13] = TOX21_PR_LUC_Followup_Agonist_viability: Viability Assessment in the Tox21 HEK293 Progesterone Receptor (PR) Agonism Luciferase Follow-Up Assay (AID 2283941);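 further: loss of signal means cytotoxicity so actives lower viability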
How it was run: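 Cells were kept 5 days in charcoal-stripped serum medium before plating HEK293-PR-A-luc at 3,000 cells/well. After 5 h they received DMSO-dissolved compound and incubated 16 h at 37C. Viability was taken from CellTiter-Glo ATP luminescence.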

Measured: AC50

Sequence of Cellular tumor antigen p53 (Homo sapiens) (P04637 whole entry, looked up): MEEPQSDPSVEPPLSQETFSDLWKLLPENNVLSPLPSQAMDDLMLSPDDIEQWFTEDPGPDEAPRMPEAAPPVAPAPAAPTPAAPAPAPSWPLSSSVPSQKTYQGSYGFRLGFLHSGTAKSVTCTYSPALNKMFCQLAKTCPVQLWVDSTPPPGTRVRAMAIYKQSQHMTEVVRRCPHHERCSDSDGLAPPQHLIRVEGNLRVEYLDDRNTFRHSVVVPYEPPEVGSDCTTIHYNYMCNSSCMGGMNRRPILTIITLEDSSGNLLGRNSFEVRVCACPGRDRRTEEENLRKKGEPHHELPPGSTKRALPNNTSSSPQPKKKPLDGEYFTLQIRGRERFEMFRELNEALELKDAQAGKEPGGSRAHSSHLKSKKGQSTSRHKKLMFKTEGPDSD
Sequence of PGR (gene 5241) (P06401 whole entry, looked up): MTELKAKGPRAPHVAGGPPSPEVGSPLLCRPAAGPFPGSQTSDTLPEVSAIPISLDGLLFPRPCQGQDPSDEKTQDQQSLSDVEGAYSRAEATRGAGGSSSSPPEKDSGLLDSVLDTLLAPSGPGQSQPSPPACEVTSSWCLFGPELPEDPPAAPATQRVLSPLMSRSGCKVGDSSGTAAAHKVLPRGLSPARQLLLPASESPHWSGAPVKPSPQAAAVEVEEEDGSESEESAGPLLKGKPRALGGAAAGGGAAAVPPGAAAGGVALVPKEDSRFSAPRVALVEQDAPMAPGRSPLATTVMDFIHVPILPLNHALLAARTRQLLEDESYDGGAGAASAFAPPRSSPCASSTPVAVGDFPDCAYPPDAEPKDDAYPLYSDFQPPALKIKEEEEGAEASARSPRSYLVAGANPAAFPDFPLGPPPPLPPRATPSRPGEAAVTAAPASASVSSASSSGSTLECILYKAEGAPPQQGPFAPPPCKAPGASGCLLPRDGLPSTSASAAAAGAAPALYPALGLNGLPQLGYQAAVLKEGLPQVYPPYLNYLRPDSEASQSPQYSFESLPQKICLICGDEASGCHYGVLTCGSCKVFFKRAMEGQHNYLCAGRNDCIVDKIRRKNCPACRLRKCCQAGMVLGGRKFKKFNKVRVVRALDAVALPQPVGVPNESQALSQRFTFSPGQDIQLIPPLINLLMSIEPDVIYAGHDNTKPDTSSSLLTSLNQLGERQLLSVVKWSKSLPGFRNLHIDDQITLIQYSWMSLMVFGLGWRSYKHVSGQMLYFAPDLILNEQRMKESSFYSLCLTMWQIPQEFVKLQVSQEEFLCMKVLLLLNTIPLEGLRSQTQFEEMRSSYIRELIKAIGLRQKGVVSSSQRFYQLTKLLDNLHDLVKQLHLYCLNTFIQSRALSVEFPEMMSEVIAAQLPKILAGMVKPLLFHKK

Fc1ccc([C@@H]2CCNC[C@H]2COc2ccc3c(c2)OCO3)cc1
active: [3] 37.4 µM
inactive: [1] | [2] | [4] | [5] | [6]

CC1CS(=O)(=O)CCN1N=Cc1ccc([N+](=O)[O-])o1 (centres undefined)
inactive: [1] | [2] | [3] | [4] | [5]

C=C(C)CC(C)(C)C
inactive: [1] | [2] | [3] | [4] | [5] | [6]

CCCCN(CCCC)C(=S)SSC(=S)N(CCCC)CCCC
inactive: [1] | [2] | [3] | [4] | [5]

O=C(CCCCCCCCCCCCC1CCCC1)Nc1ccc(S(=O)(=O)c2ccc(NC(=O)CCCCCCCCCCCCC3CCCC3)cc2)cc1
inactive: [1] | [2] | [3] | [4] | [6]

COC[C@H](c1ccc(C(F)(F)F)cc1)N1CCN(C2(C)CCN(C(=O)c3c(C)ncnc3C)CC2)C[C@H]1C
inactive: [1] | [2] | [3] | [4] | [5] | [6]

O=Cc1ccc([N+](=O)[O-])cc1
inactive: [1] | [2] | [3] | [4] | [6]

CN(Cc1ccccc1)Cc1ccccc1
inactive: [1] | [2] | [3] | [4] | [6]

C[C@H](Cc1ccc(O)c(O)c1)[C@@H](C)Cc1ccc(O)c(O)c1
active: [3] 25.9 µM
inactive: [1] | [2] | [4] | [6]

C[C@@H]1O[C@@H](OC[C@H]2O[C@@H](Oc3c(-c4ccc(O)c(O)c4)oc4cc(O)cc(O)c4c3=O)[C@H](O)[C@@H](O)[C@@H]2O)[C@H](O)[C@H](O)[C@H]1O
inactive: [1] | [3] | [4] | [5] | [6]

CC(=O)N[C@@H](CCC(N)=O)C(=O)O
inactive: [1] | [3] | [4] | [5]

O=C(CCCN1CCN2CCCC2C1)c1ccc(F)cc1 (centres undefined)
inactive: [1] | [3]

COc1ccc(C(=O)c2ccc(C)cc2)c(O)c1
inactive: [1] | [7] | [3] | [4] | [5] | [6]

CC1COc2ccccc2N1 (centres undefined)
inactive: [2] | [7] | [3]

CN1[C@@H]2CCC[C@H]1CC(NC(=O)c1nn(C)c3ccccc13)C2 (some centres undefined)
inactive: [1] | [2] | [3] | [5]

COc1ccc2c(=O)c(C)c(-c3ccccc3)oc2c1CN(C)C
inactive: [1] | [7] | [3]

Cc1cccc(C)c1NC(=O)CC12CCCN1CCC2
inactive: [1] | [7] | [4] | [5] | [6]

CC(=O)OCC(=O)[C@@]1(O)CC[C@H]2[C@@H]3CCC4=CC(=O)C=C[C@]4(C)[C@H]3[C@@H](O)C[C@@]21C
inactive: PGR (gene 5241) [8] | PGR (gene 5241) [9] | [10] | PGR (gene 5241) [11] | [12] | [13]

Cc1cc(C)cc(OCC2CNC(=O)O2)c1 (centres undefined)
inactive: [1] | [7] | [6]

CCn1cc(C(=O)O)c(=O)c2cc(F)c(N3CCNCC3)cc21
inactive: [1] | [7] | [3] | [4] | [6]

CCC(=O)O[C@H]1CC[C@H]2[C@@H]3CCc4cc(O)ccc4[C@H]3CC[C@]12C
inactive: [1] | [7] | [4] | [5] | [6]
active: [3] 37.2 µM

N[C@@H](Cc1cnc[nH]1)C(=O)O
inactive: [1] | [2] | [3] | [5]

CC(C)(C)NCC(O)c1ccc(O)c(CO)c1 (centres undefined)
inactive: [1] | [7] | [3] | [4] | [5] | [6]

FC(F)(F)c1ccc(Cl)cc1Cl
inactive: [1] | [3] | [4] | [6]
